Laboratory results as given in PubChem BioAssay (EPA / NIEHS).
Records with an inconclusive call do not appear. Active and inactive are the calls of the source. The calls were made as follows: active = hit-call score of the fitted dose curve at least 0.9, where 1 is the maximum; inconclusive = response in the unintended direction; inactive = score below 0.9.

Experiments:
[1] = TOX21_p53_BLA_p2_viability: Viability Assessment in the Tox21 HCT-116 p53 Agonism Beta-lactamase Assay, Phase 2 (AID 2283591);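 also: compound exposure lasted 16 h at 37 °C; actives lower the ATP signal meaning cytotoxicity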
Summary of the method: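 HCT-116 p53-bla cells (4000/well) rested 5 h at 37C, then received compounds in DMSO (217-fold dilution) for 16 h at 37C, 5% CO2. After the CCF4 read, CellTiter-Glo was added; ATP luminescence was read after 30 min at room temperature.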

[2] = target: Cellular tumor antigen p53 (Homo sapiens) (UniProt P04637); experiment: TOX21_p53_BLA_p2_ratio: Tox21 HCT-116 p53 Agonism Beta-lactamase Assay, Ratio, Phase 2 (AID 2283592)
Summary of the method: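 DMSO-normalized, positive-direction endpoint derived from the 460 nm/530 nm FRET ratio in HCT116 p53 beta-lactamase reporter cells exposed 16 h at 37C and loaded with CCF4-AM for 2 h.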

[3] = target: Cellular tumor antigen p53 (Homo sapiens) (UniProt P04637); experiment: TOX21_p53_BLA_p3_ratio: Tox21 HCT-116 p53 Agonism Beta-lactamase Assay, Ratio, Phase 3 (AID 2283596)
Summary of the method: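 Cells were seeded at 4000/well, rested 5 h at 37C, then dosed with DMSO compound solutions (217-fold dilution) for 16 h. CCF4-AM substrate was loaded for 2 h at room temperature, and the 460/530 nm emission ratio was fitted for gain of signal versus DMSO.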

[4] = target: Cellular tumor antigen p53 (Homo sapiens) (UniProt P04637); experiment: TOX21_p53_BLA_p5_ratio: Tox21 HCT-116 p53 Agonism Beta-lactamase Assay, Ratio, Phase 5 (AID 2283599)
Summary of the method: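 HCT-116 cells carrying a p53-inducible beta-lactamase reporter were seeded at 4000 cells/well and dosed after 5 h with compound in DMSO (217-fold dilution). After 16 h at 37C, CCF4-AM substrate was added for 2 h, and the 460/530 nm emission ratio was scored as gain-of-signal versus DMSO.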

[5] = TOX21_p53_BLA_p5_viability: Viability Assessment in the Tox21 HCT-116 p53 Agonism Beta-lactamase Assay, Phase 5 (AID 2283600)
Summary of the method: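 Here cell health was gauged by ATP levels in wells holding 4000 cells, each treated 16 h with DMSO-delivered compounds at 217-fold dilution; reduced luminescence marked toxicity.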

[6] = target: Cellular tumor antigen p53 (Homo sapiens) (UniProt P04637); experiment: TOX21_p53_BLA_p4_ratio: Tox21 HCT-116 p53 Agonism Beta-lactamase Assay, Ratio, Phase 4 (AID 2283601)
Summary of the method: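 HCT116 cells carrying an inducible beta-lactamase reporter were plated at 4000 cells/well, rested 5 h, then exposed to compounds in DMSO (217-fold dilution) for 16 h at 37C. CCF4-AM substrate was loaded 2 h at room temperature; 460/530 nm emission ratio scored gain-of-signal versus DMSO.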

[7] = TOX21_p53_BLA_p3_viability: Viability Assessment in the Tox21 HCT-116 p53 Agonism Beta-lactamase Assay, Phase 3 (AID 2283593);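 also: cells exposed to compound for 16 h before reading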
Summary of the method: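 HCT-116 cells (4000/well) rested 5 h at 37C, then got DMSO compounds by pin tool (217-fold dilution) for 16 h at 37C, 5% CO2. After the bla read, CellTiter-Glo was added and luminescence read at 30 min, room temperature.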

[8] = TOX21_p53_BLA_p4_viability: Viability Assessment in the Tox21 HCT-116 p53 Agonism Beta-lactamase Assay, Phase 4 (AID 2283597);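 also: hits lower the luminescence signal meaning cytotoxicity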
Summary of the method: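 In this multiplexed secondary endpoint, HCT116 cells (4000 per well, compound at 5 h, 16 h treatment) received CellTiter-Glo after the beta-lactamase read. Luminescence after 30 min RT reflects ATP, and falling signal marks cytotoxicity.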

Chain of Cellular tumor antigen p53 (Homo sapiens) (P04637 whole entry, looked up): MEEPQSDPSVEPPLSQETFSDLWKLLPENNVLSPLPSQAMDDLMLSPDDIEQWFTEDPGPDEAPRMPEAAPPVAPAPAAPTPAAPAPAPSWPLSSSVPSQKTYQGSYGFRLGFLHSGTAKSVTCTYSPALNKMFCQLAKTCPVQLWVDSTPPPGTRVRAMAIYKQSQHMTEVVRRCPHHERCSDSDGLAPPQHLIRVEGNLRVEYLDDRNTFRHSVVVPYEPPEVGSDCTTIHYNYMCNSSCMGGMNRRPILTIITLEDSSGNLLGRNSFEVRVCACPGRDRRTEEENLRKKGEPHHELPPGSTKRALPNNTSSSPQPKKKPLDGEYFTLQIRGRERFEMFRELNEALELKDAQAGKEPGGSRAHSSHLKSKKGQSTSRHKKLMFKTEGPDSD

Row | SMILES | outcome [1] | outcome [2] | outcome [3] | outcome [4] | outcome [5] | outcome [6] | outcome [7] | outcome [8] | AC50 [8]
1 | CCC(C(=O)NC(N)=O)c1ccccc1 (stereo unspecified) | inactive | inactive | inactive | inactive | inactive | inactive |  |  | 
2 | O=C(O)c1snc(Cl)c1Cl | inactive | inactive | inactive | inactive | inactive | inactive | inactive | inactive | 
3 | Nc1ccc(S(N)(=O)=O)cc1 | inactive | inactive | inactive | inactive | inactive | inactive | inactive | inactive | 
4 | COCCCOc1ccnc(CS(=O)c2nc3ccccc3[nH]2)c1C (stereo unspecified) | inactive | inactive |  | inactive | inactive | inactive | inactive | inactive | 
5 | COC(C)CCO (stereo unspecified) | inactive |  | inactive |  | inactive |  | inactive |  | 
6 | C=CC(C)(CCC=C(C)C)OC=O (stereo unspecified) | inactive | inactive |  |  |  | inactive |  |  | 
7 | CC(=O)Nc1ccc(CC(=O)O)cc1 | inactive | inactive | inactive | inactive | inactive | inactive | inactive | inactive | 
8 | OCC(CO)(CO)COCC(CO)(CO)CO |  |  |  | inactive | inactive | inactive | inactive | inactive | 
9 | CCC(=O)/C=C/C1C(C)=CCCC1(C)C (stereo unspecified) |  | inactive | inactive | inactive |  | inactive | inactive |  | 
10 | CCCCCCOC(=O)CC |  | inactive | inactive | inactive |  |  |  |  | 
11 | CC(C)(C)NC(N)=O |  | inactive |  | inactive | inactive | inactive |  | inactive | 
12 | CCOC(=S)SSC(=S)OCC |  | inactive | inactive | inactive | inactive | inactive | inactive | inactive | 
13 | CC(C)Oc1ccccc1O |  | inactive |  | inactive | inactive | inactive |  | inactive | 
14 | C=C[C@@H](C)CCC=C(C)C |  |  |  | inactive | inactive | inactive |  |  | 
15 | CN1[C@@H]2CC(OC(=O)[C@H](CO)c3ccccc3)C[C@H]1[C@@H]1O[C@@H]12 (stereo partly specified) |  | inactive | inactive | inactive | inactive | inactive | inactive | inactive | 
16 | Cc1ccc(C=O)s1 |  | inactive |  | inactive | inactive | inactive | inactive | inactive | 
17 | CN(C)CCCN |  | inactive | inactive | inactive | inactive | inactive |  | inactive | 

Row | SMILES | outcome [1] | outcome [2] | outcome [3] | outcome [4] | outcome [5] | outcome [6] | outcome [7] | outcome [8] | AC50 [8]
18 | C[Si](O[Si](C)(C)C)O[Si](C)(C)C |  | inactive | inactive | inactive | inactive | inactive | inactive |  | 
19 | O=C(Nc1ccccc1)c1cc([N+](=O)[O-])ccc1Cl |  | inactive | inactive | inactive | inactive | inactive |  | inactive | 
20 | OC[C@H]1O[C@H](O[C@]2(CCl)O[C@H](CCl)[C@@H](O)[C@@H]2O)[C@H](O)[C@@H](O)[C@H]1Cl |  | inactive | inactive | inactive | inactive | inactive | inactive |  | 
21 | COc1cc(C=O)ccc1OC(=O)C(C)C |  | inactive | inactive | inactive |  | inactive |  |  | 
22 | C=C(C)C(=O)NCCCN(C)C |  | inactive | inactive | inactive | inactive | inactive | inactive |  | 
23 | c1ccc2[nH]ccc2c1 |  | inactive | inactive | inactive | inactive | inactive | inactive | inactive | 
24 | C=CCOC(=O)CCC1CCCCC1 |  |  | inactive | inactive |  | inactive | inactive | inactive | 
25 | C=C(C)[C@@H]1CC[C@@H](C)C[C@@H]1O |  | inactive | inactive | inactive | inactive | inactive | inactive | inactive | 
26 | C=CC(=O)NCOCC(C)C |  |  |  |  | inactive | inactive | inactive | inactive | 
27 | CCOc1ccccc1OCC |  | inactive | inactive |  |  | inactive |  |  | 
28 | O=C(O)C[C@H](O)C[C@H](O)/C=C/c1c(C2CC2)nc2ccccc2c1-c1ccc(F)cc1 |  | inactive | inactive | inactive | inactive | inactive |  | inactive | 
29 | Nc1ccc(S(=O)(=O)O)c(N)c1 |  | inactive |  | inactive | inactive | inactive | inactive | inactive | 
30 | C=CC(=O)OCCn1c(=O)n(CCOC(=O)C=C)c(=O)n(CCOC(=O)C=C)c1=O |  |  |  | inactive | inactive | inactive | inactive |  | 15.4 µM (active)
31 | CC(O)C(C)O (stereo unspecified) |  | inactive | inactive |  | inactive |  |  |  | 
32 | O=C(O)c1cn(C2CC2)c2cc(N3CCNCC3)c(F)cc2c1=O |  |  |  |  | inactive |  |  | inactive | 
33 | O=Cc1ccc(Cl)c([N+](=O)[O-])c1 |  | inactive | inactive | inactive |  | inactive |  | inactive | 
34 | CC(C)(C)c1n[nH]c(=S)n(N)c1=O |  | inactive | inactive | inactive |  |  |  | inactive | 
